This note sets out measurements from PubChem BioAssay (NCATS).

For orientation: AC50 means the concentration at which the activity in the assay is half-maximal.

A number with no mark means an inactive call. For part of these data: Entries with a potency or affinity are not part of this list. The source made the active and inactive calls. The rule behind the calls is not given here.

For assay [1] the following is noted: Ebola virus entry assay, green fluorescence channel.
The conditions of assay [2]: Ebola virus entry assay, blue channel fluorescence.
For assay [3] the following is noted: Ebola virus entry assay, ratio channel.
The conditions of assay [4]: Ebola virus entry assay, green channel fluorescence.
The conditions of assay [5]: Ebola virus entry assay, reporter ratio channel; Channel type: primary.
For assay [6] the following is noted: Ebola virus entry assay, blue channel (ratio component).
Throughout, for efficacy: 0% is about no effect.

Turning to `OC(CN1CCC(Cc2ccc(F)cc2)CC1)c1ccc(Cl)cc1` (stereo unspecified), the efficacy in assay [1] is -10%. The compound was classed as inactive in assay [2], in assay [3], in assay [4], in assay [5] and in assay [6].
For `CSc1ccc(C(=O)c2[nH]c(=O)[nH]c2C)cc1`, in assay [1], the efficacy was 19.8%. Also, the result in assay [2], in assay [3], in assay [4], in assay [5] and in assay [6] was inactive.
Regarding `Cc1c(F)cc2c(=O)c(C(=O)O)cn3c2c1CCC3C` (stereo unspecified), the efficacy in assay [1] was 17.9%. The compound was classed as inactive in assay [2], in assay [3], in assay [4], in assay [5] and in assay [6].
With `CCCCNc1cc(C(=O)O)cc(S(N)(=O)=O)c1Oc1ccccc1`, the efficacy in assay [1] is -14.8%. For the same compound, the result in assay [2], in assay [3], in assay [4], in assay [5] and in assay [6] was inactive.
For `CCn1ccnc1CC1COc2ccccc2O1` (stereo unspecified), in assay [1], the efficacy was -17.5%. Besides, the compound was called inactive in assay [2], in assay [3], in assay [4], in assay [5] and in assay [6].
For the compound `CN(C)C(=O)Nc1ccc(Cl)c(Cl)c1`, the efficacy in assay [1] was 15.7%. Also, the outcome in assay [2], in assay [3], in assay [4], in assay [5] and in assay [6] was inactive.
On to `NC1=NCC2c3ccccc3Cc3ccccc3N12` (stereo unspecified), for which, in assay [1], the efficacy was 22.9%. Moreover, the call in assay [2], in assay [3], in assay [4], in assay [5] and in assay [6] was inactive.
For `CCOC(CN1CCN(CC(C)C(=O)c2ccccc2)CC1)c1ccccc1` (stereo unspecified), the efficacy in assay [1] is 11.6%. Besides, the AC50 in assay [2] is 7.08 µM (active); in assay [3], 10 µM (active). The call in assay [4], in assay [5] and in assay [6] was inactive.
In the case of `CS(=O)(=O)c1ccc(-c2cn3ccccc3n2)cc1`, the efficacy in assay [1] is -11.6%. Further, the call in assay [2], in assay [3], in assay [4], in assay [5] and in assay [6] was inactive.
Turning to `CCCCCCCCCCCCOS(=O)(=O)O`, the efficacy in assay [1] is -26.4%. For the same compound, the compound was classed as inactive in assay [2], in assay [3], in assay [4], in assay [5] and in assay [6].
For `O=C(CCCCCCCCC#CI)Oc1ccccc1`, the efficacy in assay [1] is -20.5%. Further, the call in assay [2], in assay [3], in assay [4], in assay [5] and in assay [6] was inactive.
For the compound `CN(C)C(=O)Oc1cccc([N+](C)(C)C)c1`, in assay [1], the efficacy was -10.1%. Also, the compound was called inactive in assay [2], in assay [3], in assay [4], in assay [5] and in assay [6].
As for `CC(C)C(=O)OCc1cccc(OC(=O)[C@@H]2N3C(=O)[C@@H](NC(=O)Cc4ccccc4)[C@H]3SC2(C)C)c1`, the efficacy in assay [1] was -28.9%. For the same compound, the compound was called inactive in assay [2], in assay [3], in assay [4], in assay [5] and in assay [6].
`O=C(CCCCC(=O)Nc1c(I)cc(I)c(C(=O)O)c1I)Nc1c(I)cc(I)c(C(=O)O)c1I`: the efficacy in assay [1] is 11.5%. Also, the outcome in assay [2], in assay [3], in assay [4], in assay [5] and in assay [6] was inactive.
On to `N[C@@H](CSCCCO)C(=O)O`, for which the efficacy in assay [1] was 25.1%. Moreover, the call in assay [2], in assay [3], in assay [4], in assay [5] and in assay [6] was inactive.
Consider `O=C1N(c2ccccc2)c2ccccc2C1(Cc1ccncc1)Cc1ccncc1`, for which the efficacy in assay [1] was 21.1%. Besides, the call in assay [2], in assay [3], in assay [4], in assay [5] and in assay [6] was inactive.
As to `COc1ccc2[nH]c(S(=O)Cc3ncc(C)c(OC)c3C)nc2n1` (stereo unspecified), the efficacy in assay [1] is 29.9%. For the same compound, the compound was called inactive in assay [2], in assay [3], in assay [4], in assay [5] and in assay [6].
Regarding `C[N+]1(C)CCC(=C(c2ccccc2)c2ccccc2)CC1`, the efficacy in assay [1] was -9.5%. The outcome in assay [2], in assay [3], in assay [4], in assay [5] and in assay [6] was inactive.
As to `CC(C)Cn1cnc2c1c(=O)n(C)c(=O)n2C`, in assay [1], the efficacy was -27.1%. The result in assay [2], in assay [3], in assay [4], in assay [5] and in assay [6] was inactive.
As for `O=C1Cc2cc(Cl)ccc2N1`, the efficacy in assay [1] is -20.6%. Moreover, the compound was called inactive in assay [2], in assay [3], in assay [4], in assay [5] and in assay [6].
On to `CCOc1ccccc1C(N)=O`, for which, in assay [1], the efficacy was -14.9%. Further, the compound was called inactive in assay [2], in assay [3], in assay [4], in assay [5] and in assay [6].
Consider `COc1cc(C(=S)N2CCOCC2)ccc1O`, for which, in assay [1], the efficacy is -16.3%. The compound was called inactive in assay [2], in assay [3], in assay [4], in assay [5] and in assay [6].
`CC(=O)Nc1ccn(C2COC(COC(=O)c3ccccc3)O2)c(=O)n1` (stereo unspecified): in assay [1], the efficacy is -16%. In addition, the compound was classed as inactive in assay [2], in assay [3], in assay [4], in assay [5] and in assay [6].
`CCOC(=O)C(=O)CCc1ccccc1`: the efficacy in assay [1] was -17.5%. Also, the compound was classed as inactive in assay [2], in assay [3], in assay [4], in assay [5] and in assay [6].
`CCCn1cnc2c1c(=O)n(CCCCC(C)=O)c(=O)n2C`: the efficacy in assay [1] is 33.9%. For the same compound, the call in assay [2], in assay [3], in assay [4], in assay [5] and in assay [6] was inactive.
In the case of `O=c1[nH]cnc2c1ncn2[C@@H]1O[C@H](CO)[C@@H](O)[C@H]1O`, the efficacy in assay [1] is -42.8%. Besides, the result in assay [2], in assay [3], in assay [4], in assay [5] and in assay [6] was inactive.
